Inhibition data for 40 compounds are collected here from ChEMBL document CHEMBL3433997, “St. Jude Leishmania screening dataset” (2016).

Broadly, the inhibition is the change of the read-out against control, counted positive when it falls.

The target of one experiment is Solute carrier family 2, facilitated glucose transporter member 1 (Homo sapiens) (UniProt P11166). Briefly: ST_JUDE_LEISH: Cytotoxicity at 2uM final concentration against transgenic Leishmania Mexicana promastigotes LmGLUT1 that are glucose transport deficient and complemented with the human glucose transporter GLUT1. Activity is measured by DNA content using SYBR green in vitro. The class given is functional.
Solute carrier family 2, facilitated glucose transporter member 1 (Homo sapiens), sequence (P11166 whole entry): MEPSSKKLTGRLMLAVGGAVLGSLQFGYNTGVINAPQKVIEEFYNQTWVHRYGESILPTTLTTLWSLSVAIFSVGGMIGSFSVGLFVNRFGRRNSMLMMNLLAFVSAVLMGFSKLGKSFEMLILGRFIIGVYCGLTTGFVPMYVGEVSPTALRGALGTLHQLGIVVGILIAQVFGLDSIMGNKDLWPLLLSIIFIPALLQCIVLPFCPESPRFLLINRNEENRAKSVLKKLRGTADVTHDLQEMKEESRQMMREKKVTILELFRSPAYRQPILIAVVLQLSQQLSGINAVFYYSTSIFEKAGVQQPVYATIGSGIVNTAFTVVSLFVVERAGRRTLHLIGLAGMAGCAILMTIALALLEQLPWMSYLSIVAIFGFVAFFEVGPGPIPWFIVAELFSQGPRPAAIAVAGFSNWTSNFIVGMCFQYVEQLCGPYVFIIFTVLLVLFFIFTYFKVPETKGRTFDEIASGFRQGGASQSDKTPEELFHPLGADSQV
On to `COc1cc(CNCCCCCCNCc2cc(OC)c(OC)c3ccccc23)c2ccccc2c1OC`, for which the inhibition came out at 4.44%.

For `COc1ccc(C=NN=c2cc(C)[nH]c3ccccc23)cc1OC`, the inhibition was found to be 7.8%. Still for that read-out and setting: under `CN1CCC(NCc2cccc(-c3ccc(S(=O)(=O)NCCN4CCCC4)s3)c2)CC1` stands 4.8%; under `O=C(NCCCCCN1CCC(c2c[nH]c3ccccc23)CC1)Nc1cccc(I)c1`, 14.6%. Regarding `CN1CCCc2ccc(NC(=O)c3ccc(-c4cc(C(F)(F)F)nn4C)s3)cc2C1`, the inhibition worked out at 2.28%. For `c1ccc2c(Nc3ccc(Oc4ccc(Nc5c6ccccc6nc6ccccc56)cc4)cc3)c3ccccc3nc2c1`, the inhibition turned out to be 2.32%. Turning to `CC(C)c1cn2c3c(cc(C(=O)N[C@@H](Cc4ccccc4)[C@H](O)CNC4CCCCC4)cc13)N(C)S(=O)(=O)CC2`, the inhibition is -1.18%. For `CCOc1ccc(Br)cc1/C=C/C(=O)Nc1ccc2c(c1)CCCN(C)C2`, the inhibition worked out at 11.6%. For `CSC1=NC(=Nc2ccccc2C)C2(CCC(C(C)(C)C)CC2)N1c1ccccc1Cl` (stereo unspecified), the inhibition is -1.03%.

With `CN=C(N)c1ccc(NC(=O)C=Cc2ccc(C(=O)Nc3ccc(C(N)=NC)cc3)cc2)cc1`, the inhibition was 9.91%. On to `Cc1cc(NCc2ccccc2)nc2cc(O)ccc12`, for which the inhibition was 8.52%. Regarding `O=C(Nc1ccc(Oc2cccnc2)cc1)C1CCN(Cc2cc(Cl)ccc2O)CC1`, the inhibition stood at 2.3%. Turning to `CC(CN(C)C)C(=O)Nc1ccc(-c2ccc(-c3nc4cc(F)ccc4[nH]3)cc2)cc1` (stereo unspecified), the inhibition turned out to be 5.33%.

With `CC(C)[C@@H](NC(=O)NC1CCC(CCN2C3CCC2CC(OC(=O)C(CO)c2ccccc2)C3)CC1)C(O)(c1ccccc1)c1ccccc1` (stereo partly specified), the inhibition worked out at 8.23%. Regarding `CCC1CN2CCc3c([nH]c4ccccc34)[C@@H]2C[C@@H]1CC1NCCc2cc(OC)c(OC)cc21` (stereo partly specified), the inhibition is -0.82%.

As to `CCc1cn(CCS(C)(=O)=O)c2ccc(C(=O)N[C@@H](Cc3ccccc3)[C@H](O)CNC(C)(C)CCCC(C)C)cc12`, the inhibition was determined as 5.26%. For `CSC1=NC(C)(C)CC2(CC(c3cccc(C)c3)c3cc(Cl)c(O)cc3O2)N1` (stereo unspecified), the inhibition is 0.95%. On to `CCc1n[nH]c(C(=O)Nc2cccc(N3CCCC3)c2)c1C`, for which the inhibition worked out at 0.38%. Still for that read-out and setting: the figure for `Cc1ccc(-c2cc(C(=O)Nc3ccc(S(=O)(=O)N4CC(C)OC(C)C4)cc3)[nH]n2)c(O)c1` (stereo unspecified) is 3.32%; for `CC1(C)NC(N)=NC(=N)N1OCCCc1cccc(C(F)(F)F)c1` it is -0.43%. On to `COc1ccc(Cn2c(Nc3cccc(C(F)(F)F)c3)nc3cc(C(=O)NC(C)C)cnc32)cc1Cl`, for which the inhibition was 10.3%. Turning to `CCNC(=O)Nc1cccc(-c2cccc(-c3nc4cc(C(F)(F)F)ccc4[nH]3)c2)c1`, the inhibition is 10%.

`COc1ccc(NC(=O)/C=C/c2ccc(-c3ccc(-c4noc(C)n4)cc3)cc2)cc1OCCN(C)C`: the inhibition is -0.19%. Still for that read-out and setting: the figure for `COc1ccc(/C=C/C(=O)N2CCc3cc4nccc(N5CCN6CCC[C@H]6C5)c4cc32)cc1` is 3.43%; for `O=C(Nc1ccc2c(c1)CNCC2)c1ccc(-c2ccc(Cl)cc2)cc1` it is 105%. Turning to `N#CN1CC[C@@H](OC(=O)N[C@@H]2C[C@H]2c2ccccc2)C1`, the inhibition amounted to 8.37%.

A further experiment deals with Hexose transporter 1 (Plasmodium falciparum) (UniProt O97467). Briefly: ST_JUDE_LEISH: Cytotoxicity at 2uM final concentration against transgenic Leishmania Mexicana promastigotes LmPfHT that are glucose transport deficient and complemented with the Plasmodium falciparum hexose transporter. Activity is measured by DNA content using SYBR green in vitro. The experiment is classed as functional.
On to `CC[C@H](C)CNC(=O)c1cncc(-c2cccc(CNCCCc3ccccc3)c2)c1`, for which the inhibition was found to be 3.06%. Turning to `COc1ccc2nccc([C@@H](O)CN3CCC(NC(=O)/C=C/c4c[nH]c5c(C)cccc45)CC3)c2c1`, the inhibition amounted to 1.23%. In the case of `CCOc1cc(OCC)c2ccccc2c1CNCCCCCCNCc1c(OCC)cc(OCC)c2ccccc12`, the inhibition came out at 50.7%. On to `NCc1ccc(CNCc2ccc(-c3ccc(-c4nc5cc(F)ccc5[nH]4)cc3)cc2)cc1`, for which the inhibition came out at 5.39%. As to `CC(C)C[C@@H]1C(=O)N[C@H](C2Cc3ccccc3C2)C(=O)N1[C@@H](C(=O)O)c1ccc(F)cc1F`, the inhibition amounted to 2.13%.

On to `COc1ccc(-n2nc(C)cc2C(=O)NCc2ccc(-c3c(C)noc3C)cc2)cc1`, for which the inhibition stood at 2.4%. As to `COc1ccc2c(c1)ncn2-c1cc(OCc2ccncc2Br)c(C(N)=O)s1`, the inhibition was found to be 1.34%. As to `CN(C)c1ccc(NC(=O)Nc2ccnc3ccc(Br)cc23)cc1`, the inhibition is 3.91%.

Take `Cc1nnc2sc(-c3cccc(NC(=O)c4ccc(N5CCCCC5)c([N+](=O)[O-])c4)c3)nn12`: the inhibition was -1.03%. Take `O=C1COC(c2ccccc2)(c2ccccc2)CN1CC1CCN(Cc2ccc(O)cc2Cl)C1` (stereo unspecified): the inhibition came to 1.71%.

As for `CC(=O)Nc1ccc2[nH]cc(C3CCN(CC4CCN(C(=O)/C=C/c5ccc(Cl)c(Cl)c5)CC4)CC3)c2n1`, the inhibition is 0.87%. Consider `Cc1nc2ccc(NC(=O)c3cc(S(=O)(=O)N(C)C)ccc3Cl)cc2s1`, for which the inhibition stood at 10.6%. `CC(C)(CNCCOc1ccc(Cl)cc1)c1nc(-c2ccnc(N)n2)c(-c2ccc(Cl)c(O)c2)[nH]1`: the inhibition came out at 1.8%.

Take `COc1ccc(NC(=O)Nc2nc3ccccc3s2)cc1N1CCN(C)CC1`: the inhibition is 4.98%. Consider `COc1cc(CNCCCCCCNCc2cc(OC)c(OC)c3ccccc23)c2ccccc2c1OC`, for which the inhibition stood at 4.27%. As to `COc1ccc(C=NN=c2cc(C)[nH]c3ccccc23)cc1OC`, the inhibition was 9.53%.

For `CN1CCC(NCc2cccc(-c3ccc(S(=O)(=O)NCCN4CCCC4)s3)c2)CC1`, the inhibition is 5.43%.

In the case of `O=C(NCCCCCN1CCC(c2c[nH]c3ccccc23)CC1)Nc1cccc(I)c1`, the inhibition turned out to be 12.6%. Regarding `CN1CCCc2ccc(NC(=O)c3ccc(-c4cc(C(F)(F)F)nn4C)s3)cc2C1`, the inhibition was 1.85%. In the case of `c1ccc2c(Nc3ccc(Oc4ccc(Nc5c6ccccc6nc6ccccc56)cc4)cc3)c3ccccc3nc2c1`, the inhibition was 0.88%. In the case of `CC(C)c1cn2c3c(cc(C(=O)N[C@@H](Cc4ccccc4)[C@H](O)CNC4CCCCC4)cc13)N(C)S(=O)(=O)CC2`, the inhibition was -0.34%. As for `CCOc1ccc(Br)cc1/C=C/C(=O)Nc1ccc2c(c1)CCCN(C)C2`, the inhibition came to 10.4%.

In the case of `CSC1=NC(=Nc2ccccc2C)C2(CCC(C(C)(C)C)CC2)N1c1ccccc1Cl` (stereo unspecified), the inhibition was -3.95%. `CN=C(N)c1ccc(NC(=O)C=Cc2ccc(C(=O)Nc3ccc(C(N)=NC)cc3)cc2)cc1`: the inhibition was 15.9%. Turning to `Cc1cc(NCc2ccccc2)nc2cc(O)ccc12`, the inhibition is 13.2%. On the same count and under the same terms, under `O=C(Nc1ccc(Oc2cccnc2)cc1)C1CCN(Cc2cc(Cl)ccc2O)CC1` stands 4.55%. Consider `CC(CN(C)C)C(=O)Nc1ccc(-c2ccc(-c3nc4cc(F)ccc4[nH]3)cc2)cc1` (stereo unspecified), for which the inhibition is 1.98%. The same measure, in the same setting: the figure for `CC(C)[C@@H](NC(=O)NC1CCC(CCN2C3CCC2CC(OC(=O)C(CO)c2ccccc2)C3)CC1)C(O)(c1ccccc1)c1ccccc1` (stereo partly specified) is 8.36%. Still for that read-out and setting: under `CCC1CN2CCc3c([nH]c4ccccc34)[C@@H]2C[C@@H]1CC1NCCc2cc(OC)c(OC)cc21` (stereo partly specified) stands -1.25%. In the case of `CCc1cn(CCS(C)(=O)=O)c2ccc(C(=O)N[C@@H](Cc3ccccc3)[C@H](O)CNC(C)(C)CCCC(C)C)cc12`, the inhibition was 4.33%. Still for that read-out and setting: under `CSC1=NC(C)(C)CC2(CC(c3cccc(C)c3)c3cc(Cl)c(O)cc3O2)N1` (stereo unspecified) stands 1%; under `CCc1n[nH]c(C(=O)Nc2cccc(N3CCCC3)c2)c1C`, 1.73%.

`Cc1ccc(-c2cc(C(=O)Nc3ccc(S(=O)(=O)N4CC(C)OC(C)C4)cc3)[nH]n2)c(O)c1` (stereo unspecified): the inhibition is 2.68%. Take `CC1(C)NC(N)=NC(=N)N1OCCCc1cccc(C(F)(F)F)c1`: the inhibition is -0.35%. Take `COc1ccc(Cn2c(Nc3cccc(C(F)(F)F)c3)nc3cc(C(=O)NC(C)C)cnc32)cc1Cl`: the inhibition amounted to 9.69%. On the same count and under the same terms, under `CCNC(=O)Nc1cccc(-c2cccc(-c3nc4cc(C(F)(F)F)ccc4[nH]3)c2)c1` stands 7.8%. In the case of `COc1ccc(NC(=O)/C=C/c2ccc(-c3ccc(-c4noc(C)n4)cc3)cc2)cc1OCCN(C)C`, the inhibition was determined as 2.25%. On to `COc1ccc(/C=C/C(=O)N2CCc3cc4nccc(N5CCN6CCC[C@H]6C5)c4cc32)cc1`, for which the inhibition turned out to be 4.78%. Take `O=C(Nc1ccc2c(c1)CNCC2)c1ccc(-c2ccc(Cl)cc2)cc1`: the inhibition came out at 95.6%. Same read-out and setting: under `N#CN1CC[C@@H](OC(=O)N[C@@H]2C[C@H]2c2ccccc2)C1` stands 7.38%.
